High-throughput results as filed in PubChem BioAssay.
Only some compounds are listed: those with a hit (about 5% of all), similar ones and a draw of the others.
Vaccinia Venus: inhibitors of vaccinia virus (Venus reporter); Vaccinia virus Venus reporter expression, fluorescence; Potency, µM (top dose mostly 36.5 µM), without a hit: at the highest dose activity change, negative = inhibition, usual class: inhibitors; 0.46% of 330,000 active; calls by dose curve; tested in A549 cells; also: potency is read from the fitted curve at half-maximal effect; nearly all actives have a fitted effect of over 30% in size
HCMV inh: human cytomegalovirus inhibition; HFF cells, HCMV-luciferase reporter, 72 h; active compounds read low; AID 1259415; activity change, negative = inhibition, % at 57.5 µM; 4.5% of 410,000 active; in the data active = activity change below about -60%; inconclusive = no clear call, values can overlap the other calls; inactive = above about -39%
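Luciferase read-out from HCMV-luciferase-infected HFFs (MOI 1 PFU/cell) 72 h post infection at 37C; compounds added after 16 h cell attachment; activity normalized between buffer-only basal and Salinomycin (10uM) inhibitor controls.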
LmPK inh: LmPK (Leishmania mexicana) enzyme inhibition | purified LmPK, Kinase-Glo ATP luminescence, 1 h | Potency, µM (highest dose often 57.5 µM), inactives show top-dose activity change, negative = inhibition, actives largely listed as inhibitors | 0.37% of 290,000 active | AID 1721; also: potency is read from the fitted curve at half-maximal effect
Target sequence (Q27686 whole entry, looked up): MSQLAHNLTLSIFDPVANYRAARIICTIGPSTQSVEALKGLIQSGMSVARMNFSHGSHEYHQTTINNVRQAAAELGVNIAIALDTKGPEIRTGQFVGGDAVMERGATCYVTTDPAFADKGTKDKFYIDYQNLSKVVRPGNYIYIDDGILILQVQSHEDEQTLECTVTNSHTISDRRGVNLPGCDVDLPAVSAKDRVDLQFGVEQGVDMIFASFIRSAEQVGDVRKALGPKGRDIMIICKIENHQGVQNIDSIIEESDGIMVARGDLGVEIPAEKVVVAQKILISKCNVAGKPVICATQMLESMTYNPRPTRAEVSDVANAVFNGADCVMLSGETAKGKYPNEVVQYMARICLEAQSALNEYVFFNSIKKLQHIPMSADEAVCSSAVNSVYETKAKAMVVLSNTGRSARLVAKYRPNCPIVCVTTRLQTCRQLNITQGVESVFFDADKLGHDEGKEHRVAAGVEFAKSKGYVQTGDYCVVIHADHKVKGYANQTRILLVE
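Purified LmPK (0.1 nM) converted ADP (0.1 mM) to ATP with PEP (0.5 mM) in imidazole buffer pH 7.2 with KCl and MgCl2, 1 h at room temperature. ATP was read by Kinase-Glo luminescence; data normalized to uninhibited and no-enzyme controls.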
TbPYK inhibitor: blocks Trypanosoma brucei pyruvate kinase. TbPYK enzyme, Kinase-Glo Plus ATP luminescence, 45 min. Q57TT1. AID 624173. 0.12% of 410,000 active. Potency, µM (highest dose often 76.8 µM), without a hit: at the top dose activity, negative = inhibition, hits mostly inhibitors; also: potency is read from the fitted curve at half-maximal effect; nearly all actives have a fitted effect of over 50% in size
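Readout: single end-point luminescence (Kinase-Glo Plus, 10 min). Reaction conditions were TbPYK/substrate plus 130 uM ADP, 45 min at RT, pH 7.2 TEA buffer. No-enzyme wells served as controls, and data were normalized before concentration-response fitting.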
VACV mCherry inh: inhibitors of vaccinia virus infection (mCherry reporter signal); Vaccinia virus mCherry reporter infection, fluorescence; AID 720579; Potency, µM (highest dose often 36.5 µM), without a hit: top-dose activity change, negative = inhibition, hits mostly inhibitors; 0.63% of 310,000 active; calls by dose curve; tested in A549 cells; also: potency is read from the fitted curve at half-maximal effect; nearly all actives have a fitted effect of over 35% in size
* marks the source's active call; other numbers are inactive results; i = inactive; ? = inconclusive; · = no result shown; ! = a repeat was not active; [ ] = dose if it differs, or a comment. Unless noted, calls follow the shape of the dose curve; as a rule, active = well fitted curve in the direction sought with a large enough effect; inconclusive = small, poorly fitted or top-dose-only effect, or another doubt; inactive = no such curve, though single readings can be large; an effect the other way counts as inactive or inconclusive. % is scaled to controls: 0 for no effect and ±100 for the full control effect.

SMILES | Vaccinia Venus | HCMV inh | LmPK inh | TbPYK inhibitor | VACV mCherry inh
O=[N+]([O-])c1ccccc1/C=N/N1CCN(c2ccncc2S(=O)(=O)N2CCCCC2)CC1 | -23.9% | 5.4 | 0.2% | -16.5% | -21.3%
COc1ccc(S(=O)(=O)Nc2ccc3c(c2)CCCN3S(=O)(=O)c2ccc(C)cc2)cc1F | -22.2% | -63.9* | · | -13.2% | -11.1%
CN(C(=O)c1cccc(NC(=O)Cc2ccc(NC(=O)C3CCCN(C(=O)C4CCCC4)C3)cc2)c1)C1CC1 (stereo unspecified) | -4.1% | 54.2 | · | -13.1% | -1.1%
CCOC(=O)N1CCc2c(sc(NCc3cccc(F)c3)c2C(=O)Nc2ccc(OC)cc2)C1 | -2.7%[7.34 µM] | -19.3 | · | ? | -5.2%[7.34 µM]
Cc1ccc(C2(C)NC(=O)N(CC(=O)Nc3cc(S(=O)(=O)N4CCOCC4)ccc3C)C2=O)cc1 (stereo unspecified) | -11.1% | -101.1* | -0.1% | -8.0% | i
COCCN(C(=O)CCC(=O)Nc1nccs1)C(C(=O)NC(C)(C)C)c1ccc(C)cc1 (stereo unspecified) | -12.8% | -73.5* | -4.0% | 0.0% | -13.8%
Cc1ccc(C(C)C)c(OCC(=O)Nc2cccc(NC(=O)c3ccco3)c2)c1 | -5.2% | -18.3 | · | 0.2% | -20.1%
CCOc1cc(CNc2ccc(N3CCN(C(C)=O)CC3)cc2)cc(Br)c1OC | -6.6% | ? | 4.1% | -14.0% | -10.9%
NC(N)=N/N=C/c1cn(-c2ccccc2)nc1-c1cccs1 | · | -97.7* | -14.6% | -14.7% | ·
C[C@@H](C(=O)Nc1ccc(SC(F)F)cc1)N1C(=O)C2CCCCC2C1=O (stereo partly specified) | -5.2% | -9.1 | · | -2.8% | -18.0%
COc1ccc(-c2nc3c(C#N)c[nH]n3c2NC2CCCC2)c(OC)c1 | -18.4% | -5.7 | · | -4.4% | -12.0%
O=C(O)c1ccccc1NS(=O)(=O)c1cccc(-n2sc3ccccc3c2=O)c1 | -8.2% | 7.1 | -18.9% | 5.01µM* | -0.8%
C/C(=N\NC(=O)C1CC1)c1ccc2c(c1)OCCO2 | -9.0% | 44.8 | -3.8% | 3.5% | -11.6%
CCOc1ncccc1C(=O)Nc1cc(S(=O)(=O)N(CC)CC)ccc1N1CCOCC1 | · | -65.9* | · | -12.5% | ·
Cn1c(C(=O)N2CCCC(C(=O)NCc3cccs3)C2)cc2sccc21 (stereo unspecified) | -7.9% | 15.4 | 2.6% | 0.0% | -16.5%
CCOc1cc(/C=N/N=C2/NC(=O)C(CC(=O)O)S2)ccc1OCc1ccccc1Cl (stereo unspecified) | 5.8% | -17.7 | 22.4µM* | -15.9% | i
Clc1cccc(N2CCN(c3ncnc4c3nc3n4CCCCC3)CC2)c1 | -20.8% | -73.1* | · | -0.2% | ?
Cc1c(/C=N/NC(=O)c2cccnc2)c2ccccc2n1Cc1ccccc1 | -20.6% | -62.4* | 4.5%[11.5 µM] | -4.6% | -21.2%
COc1cc(OCc2ccccc2)c(C(=O)/C=C/c2ccc3c(c2)OCO3)c(OC)c1OC | -9.1% | ? | · | 0.1% | -24.5%
CCOC(=O)c1c(C)[nH]c(C)c1C(=O)COC(=O)[C@@H](NC(=O)c1ccco1)C(C)C | -2.9% | -9.0 | · | -0.4% | -17.2%
COc1ccc(-n2c(C)c([N+](=O)[O-])c3ccc(O)c(CN4CCCCC4)c32)cc1 | -17.2% | -72.8* | 2.0% | -0.5% | -17.6%
CC(=O)c1ccc(NC(=S)N2CCCC(C(F)(F)F)C2)cc1 (stereo unspecified) | -3.1% | -8.1 | -0.3% | -5.0% | -0.9%
COc1ccc(CCNC(=O)c2ccc3c(c2)N(Cc2cccc(Cl)c2)C(=O)CS3)cc1OC | ? | -61.1* | · | 4.3% | ?
O=S(=O)(NC1CCCC1)c1ccccc1Br | -3.1% | -97.4* | 0.3% | 0.4% | i
CCCCCCCCCCn1c2c(c(=N)c3c1CCC3)CCC2 | 10µM* | -97.5* | -2.2% | 5.8% | 12.6µM*
SMILES | Vaccinia Venus | HCMV inh | LmPK inh | TbPYK inhibitor | VACV mCherry inh
O=C(N/N=C/c1cccc(Oc2ccccc2)c1)c1cccc(Br)c1 | -18.7% | -23.6 | -11.3% | 1.7% | -1.4%
Cc1ccc(-c2noc(C3CCN(S(=O)(=O)c4ccc5c(c4)OCCO5)CC3)n2)o1 | ? | -96.0* | 11.0% | -11.5% | ?
Cn1c(C(=O)N2CCN(c3ccc(Cl)cc3)CC2)cc2c(=O)[nH]c3ccccc3c21 | ? | 8.7 | -0.8% | -0.1% | -17.8%
COC(=O)[C@]12C[C@H](CC(=O)NCC34CC5CC(CC(C5)C3)C4)C(=O)N(Cc3ccc4c(c3)OCO4)C1=C[C@H](COCc1ccccc1)O[C@@H]2C | · | -62.7* | · | · | ·
Cc1ccc(/C=C/c2nc3ccccc3[nH]2)cc1 | -22.5% | -91.2* | · | ? | -27.3%
Cc1cc(C(=O)COc2cccc3cccnc23)c(C)n1C | -22.7% | 37.1 | 2.0% | -3.7% | -27.7%
COc1ccc2[nH]c3c(NCCN4CCCCC4)ncnc3c2c1 | · | · | -1.3% | · | ·
O=C(COc1cccc(C(F)(F)F)c1)Nc1cccnc1 | · | -85.2* | 8.1% | 0.8% | ·
Cc1cccc(NC(=O)N2CCC(C(=O)c3ccc(F)cc3)CC2)c1 | -16.4% | -63.8* | 1.4% | 13.4% | -14.6%
Cc1ccc(C)c(-n2nnnc2SCC(=O)Nc2cccc(-c3nnc4n3CCCCC4)c2)c1 | · | -17.7 | -1.8% | · | ·
CCC(C)Sc1nc2c(c(=O)[nH]1)C(c1cccs1)C1=C(CCCC1=O)N2 (stereo unspecified) | ? | -92.8* | -0.4%[11.5 µM] | 4.8% | -1.0%
CC(=O)OC1CCC2(C)C3CCC4(C)C(C(C)=O)CCC4C3CC3OC32C1 (stereo unspecified) | 0.5% | -61.1* | · | -15.6% | i
O=C(C1CCC1)N1CCN(c2ccnc3cc(Cl)ccc23)CC1 | · | -87.4* | 1.1% | -2.7% | ·
Cc1ccc(/C=C/c2nc3ccccc3s2)s1 | -6.1% | ? | 28.2µM* | -1.5% | -7.2%
O=C(/C=C/c1ccccc1)c1ccc2ccccc2c1 | -10.1% | 31.6 | · | 7.2% | -12.8%
O=C(COC(=O)c1nsc(Cl)c1Cl)NC1CCCC1 | 11.7% | -23.9 | 3.9% | 3.3% | -2.4%
CN(C(=O)c1cccc(NC(=O)Cc2ccc(NC(=O)C3CCCN(C(=O)CCc4ccccc4)C3)cc2)c1)C1CCCCC1 (stereo unspecified) | ? | -75.3* | · | -5.0% | 12.6µM*
Cc1ccc(C(=O)N2CCCC(N3CCN(c4ccccc4C)CC3)C2)c(=O)[nH]1 (stereo unspecified) | · | -69.7* | 5.9% | 3.7% | ·
Cc1nnc(SCC(=O)N2CCN(S(=O)(=O)c3ccccc3)CC2)s1 | -6.6% | -35.8 | -1.8% | -0.5% | -19.2%
CC1=C(CC(=O)c2ccccc2)C(=O)c2ccccc2C1=O | -27.1% | -98.6* | -1.7% | -1.2% | ?
COc1ccc(-[n+]2c(-c3ccccc3)cc(-c3ccccc3)cc2-c2ccccc2)cc1 | ? | -97.3* | · | -1.3% | ?
N#Cc1c(C(F)(F)F)cc(-c2cccs2)nc1SCC(=O)Nc1ccc(Cl)cc1 | -28.3% | -91.6* | · | 2.9% | ?
COc1ccc(NC(=O)CSc2ncccc2C(=O)OC(C)C)cc1OC | ? | -87.4* | 35.8% | -1.2% | -29.0%
